Experimental data from the supplement of paper PMC10338343.
± gives the standard deviation.

test system: EfPiwi piRISC loaded with piRNA #1 (26 nt); test: pre-steady-state target cleavage rate (min^-1); auxiliary factor: 500 nM Ephydatia muelleri Gtsf1; guide: piRNA #1 5'p-UGAGGUAGUAGGUUGUAUAGUAUCCA; MIWI and MILI are mouse PIWI proteins and EfPiwi is from a freshwater sponge; tags in brackets are library labels; higher = faster piRNA-guided slicing of the target
Procedure, shortened: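 The pre-steady-state cleavage rate came from a burst-and-steady-state fit to pooled data from three Cleave-'n-Seq trials, in which uncleaved targets were sequenced and normalised to depth and to weakly complementary targets. Each reaction held 0.1 nM transcribed, DNA-blocked target RNA library and 1 nM active affinity-purified piRISC carrying one synthetic guide, with or without 500 nM GTSF1 partner protein, in HEPES–potassium acetate buffer at 33 °C for 0–8 or 0–960 min. k3 was capped at 0.0001 min^-1.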

Going from “GGAGAGGAUACUAUACAACCUACUUGGAGA [g7:g25:cont:t1A]” to “GGAGUGGAUACUAUACAUGGAUGAUGGAGA [g14:g26:cont:t1A]”, the “pre-steady-state target cleavage rate” value falls from 0.00281 ± 0.0022 to < 0.0001.

GGAGUGGAUAUCUAUACAACCUACUACCUCA and GGAGAGGAUUCUAUACAACCAACUACCUCA are within error of each other in “pre-steady-state target cleavage rate” value: 0.00883 ± 0.0052 for the first, 0.00361 ± 0.0027 for the second.

GGAGUGGAUACUAUACAACCUACAAGCUCA and GGAGUGGAUACUAUACAACCCUACUACCUCA are within error of each other in “pre-steady-state target cleavage rate” value: 0.00192 ± 0.0017 for the first, 0.00375 ± 0.0023 for the second.

Compared with GGAGACCUUACUAUACAAACCUACUACCUCA, GGAGAGGAUACUAUUCAACCUAGUACCUCA is lower in “pre-steady-state target cleavage rate” value: 0.0103 ± 0.0047 for the first, 0.00256 ± 0.0017 for the second.

GGAGAGGAUACUAUACAUCCUACUAGCUCA and GGAGUGGAUACUAAACAACCUACUACCUCA are within error of each other in “pre-steady-state target cleavage rate” value: 0.00277 ± 0.0019 for the first, 0.00791 ± 0.0037 for the second.

GGAGUGGAUACUAUACAACCUUACUACCUCA and GGAGACGAUACUAUACAACCUACUAGGUCA are within error of each other in “pre-steady-state target cleavage rate” value: 0.00695 ± 0.0034 for the first, 0.0052 ± 0.002 for the second.

GGAGAGGAUACUAUACAACCUAGUACGUCA and GGAGAGGAUACUAUACAAUCCUACUACCUCA are within error of each other in “pre-steady-state target cleavage rate” value: 0.0044 ± 0.0019 for the first, 0.00878 ± 0.0059 for the second.

GGAGACGAUACUAUACAUACCUACUACCUCA and GGAGAGGAUACUAUACAACCUACUUCCUGA are within error of each other in “pre-steady-state target cleavage rate” value: 0.00857 ± 0.0043 for the first, 0.00331 ± 0.0022 for the second.

GGAGAGGAUACUAUACAACCAACUAGCUCA and GGAGACGAUACUAAACAACCUACUACCUGA are within error of each other in “pre-steady-state target cleavage rate” value: 0.00313 ± 0.0016 for the first, 0.00288 ± 0.0022 for the second.

Going from GGAGACGAUACUAUACAACCUUCUACCUGA to GGAGACCUAUGAUAAGAACCUACUACCACA, the “pre-steady-state target cleavage rate” value falls from 0.0056 ± 0.0024 to < 0.0001.

GGAGACCUAUGAUAUCAACCUACUUCCACA and GGAGACCUAUGAUAUCAACCUACUACCAUCA cannot be ordered by “pre-steady-state target cleavage rate” value: < 0.0001 for the first, < 0.0001 for the second.
